Reference: PubChem BioAssay (NCI)
Compounds without any hit were thinned out: in the full panel of roughly 83,000, 20% have a hit.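 Plates (96-well) were seeded with cells, treated with compound at one concentration, and incubated for 48 hours before percent growth was determined.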 Values without a mark were called inactive. Active and inactive are the calls of the source. Rule for the calls: active = growth percent below 10; inactive = the rest.

Tests used:
Assay in all cases: NCI-60 one-dose screen, 48 h (100 = growth as untreated, 0 = no growth, -100 = all killed)
Details in all cases: 10 µM unless noted
[1] = test system: NCI-H23 lung
[2] = test system: NCI-H226 lung
[3] = test system: NCI-H322M lung
[4] = test system: HOP-62 NSCLC
[5] = test system: NCI-H460 lung
[6] = test system: HOP-92 NSCLC
[7] = test system: NCI-H522 lung
[8] = test system: A549/ATCC NSCLC
[9] = test system: 786-0 renal
[10] = test system: COLO 205 colon
[11] = test system: DU-145 prostate
[12] = test system: K-562 leukemia
[13] = test system: MALME-3M melanoma
[14] = test system: MDA-MB-231 breast
[15] = test system: RXF 393 renal
[16] = test system: SF-268 CNS
[17] = test system: SF-295 CNS
[18] = test system: SF-539 CNS
[19] = test system: UACC-257 melanoma
[20] = test system: M14 melanoma

Structure (SMILES) | growth [1] | growth [2] [%] | growth [3] | growth [4] | growth [5] | growth [6] | growth [7] | growth [8] | growth [9] | growth [10] | growth [11] [%] | growth [12] | growth [13] | growth [14] | growth [15] | growth [16] [%] | growth [17] | growth [18] | growth [19] | growth [20]
O=S(=O)(CCN1CCOCC1)Nc1cncc(-c2ccc3ncnc(Nc4ccc(F)c(Cl)c4)c3c2)c1 | 74.8% | 84.8 | 33.8% | 40% | 98.6% | 13% | 54.8% | 77.2% | 58.9% | 64.9% | 65.3 | 96.5% | 57.7% | 67.9% | 84.6% | 63.5 | 82.1% | 75.1% | 87.6% | 73.3%
COc1cc(/C=C\c2cc(/C=C\c3ccc(O)c(OC)c3)n(C(=O)CNc3ccccc3OC)n2)ccc1O | 69.7% | 86 | 90.5% | 86.4% | 81.6% | 81.8% | 21.9% | 83.7% | 97.4% | 107% | 95.3 | 19.4% | 47.9% | 87% | 90.2% | 58.9 | 85.1% | 42% | 85.5% | 35.4%
CC12CCC3C(CCC4CC(O)CCC43C)C1C/C(=C/O)C(=O)O2 (stereo not given) | 98.7% | 96.6 | 107% | 99.1% | 110% | 99.6% | 84.2% | 100% | 111% | 105% | 108 | 102% | 134% | 106% | 99.8% | 101 | 105% | 113% | 92.6% | 105%
COc1cc(-c2nc(N)n(CC(=O)Nc3ccc(/C(C)=N\O)cc3)n2)cc(OC)c1OC | 95.8% | 94.8 | 94.2% | 94.5% | 106% | 88.2% | 60.8% | 74.2% | 104% | 104% | 108 | 96.1% | 96.7% | 103% | 105% | 93.5 | 101% | 97.1% | 63.7% | 101%
O=[N+]([O-])c1cccc(C2c3ccccc3Oc3ccccc32)c1 | 94.6% | 84.1 | 83.6% | 85.4% | 88.1% | 81% | 80.8% | 87.4% | 99.9% | 90.3% | 101 | 65.7% | 101% | 92% | 109% | 102 | 76.9% | 112% | 104% | 110%
C=C1c2c(Cl)ccc(O)c2C(O)=C2C(=O)[C@]3(O)C(O)=C(C(N)=O)C(=O)[C@@H](N(C)C)[C@@H]3[C@@H](O)[C@H]12 | 8.01% (active) | 42.7 | -2.1% (active) | 9.39% (active) | 4.63% (active) | -37.3% (active) | 11.6% | 9.74% (active) | 8.22% (active) | 22.5% | 21.9 | 3.66% (active) | -15% (active) | 11% | 12.4% | 11.8 | -4.14% (active) | 5.14% (active) | -4.26% (active) | 9.22% (active)
CCCCOc1nc2ccc(Cl)cc2cc1/C=C/C(=O)/C=C/c1ccc(OC)cc1 | 95.9% | 99.6 | 95.6% | 110% | 98.4% | 93.4% | 77.5% | 92.1% | 110% | 93.1% | 93.8 | 87% | 100% | 106% | 119% | 95.4 | 113% | 104% | 89.7% | 66.3%
COc1cc(C(=O)NNC(=O)c2ccccc2O)cc(OC)c1OC | 101% | 96.8 | 93.5% | 99.7% | 102% | 83% | 61.9% | 82.9% | 97.6% | 94.3% | 104 | 95.7% | 103% | 87.5% | 99% | 98.1 | 98.2% | 98.5% | 72.4% | 109%
O=C(Nc1ccc(-n2cc(-c3ccncc3)c(-c3ccc(O)c(Cl)c3)n2)cc1)c1ccc(Cl)c(C(F)(F)F)c1 | 29.9% | 79.6 | 54.6% | 33.6% | 8.06% (active) | -3.55% (active) | 24.3% | 28.4% | -30.9% (active) | 57.8% | 35.3 | 5.88% (active) | 25% | -29.1% (active) | -81.6% (active) | 38 | -2.61% (active) | 2.46% (active) | 60.9% | -16.2% (active)
CN(C)CCCOc1c(Br)cc(/C=C/C(=O)N(C)CCc2cc(Br)c(OCCCN(C)C)c(Br)c2)cc1Br | 81.5% | 95.7 | 59.5% | 82.3% | 23.1% | 48.7% | 13.5% | 41.5% | 63.7% | 39.3% | 40.5 | -48.7% (active) | -62.4% (active) | 23.7% | 59.6% | 52.5 | 60.9% | -75.5% (active) | 71.7% | -68.1% (active)
COc1ccc(Cn2cc3c(c2-c2cc(OC)c(OC)c(OC)c2)CCc2c(CO)noc2-3)cc1 | 38.3% | 47.7 | 39.7% | 35.2% | 4.62% (active) | 57% | 9.75% (active) | 32.5% | 45% | -23.6% (active) | 19.4 | 7.1% (active) | 94.8% | 18% | 2.44% (active) | 43 | 14.8% | 3.55% (active) | 64.6% | 7.98% (active)
COC(=O)/C=C/C(=O)c1cc(C)cc(C)c1O | 97.5% | 102 | 101% | 96.6% | 111% | 113% | 92.9% | 98.6% | 100% | 108% | 103 | 103% | 95.7% | 114% | 116% | 95.9 | 93.5% | 99.5% | 99.8% | 102%
COc1ccc(-c2cc(-c3nnc(SC/C(=N\O)c4ccccc4)n3-c3ccccc3)c3ccccc3n2)cc1 | 94.6% | 96.2 | 101% | 91.1% | 104% | 94.8% | 87.2% | 96.8% | 113% | 91.1% | 111 | 113% | 100% | 103% | 117% | 102 | 104% | 102% | 104% | 116%
O=C1C(Cl)=C(Nc2ccccc2)C(=O)C(Cl)=C1Nc1ccccc1 | 106% | 103 | 120% | 113% | 112% | 101% | 112% | 109% | 109% | 109% | 121 | 103% | 119% | 121% | 116% | 105 | 114% | 106% | 107% | 113%
CCCCCCCCCCCC(=O)OCCNC(=O)C[n+]1ccccc1 | 107% | 98.7 | 99.4% | 102% | 120% | 68.7% | 102% | 104% | 112% | 105% | 131 | 117% | 96.3% | 99.6% | 110% | 104 | 78.7% | 105% | 106% | 102%
